# Assay results taken from PubChem BioAssay AID720553 (National Center for Advancing Translational Sciences (NCATS), 2013).
# Out of some 340,000 compounds screened, about 3,300 (0.97%) were called active.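 How the source made its calls: active means maximum activity change below -70%; inconclusive means maximum activity change from -70% to -50%; inactive means maximum activity change above -50%.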 This excerpt belongs to a sample that is enriched for actives.
# Tested on: Potassium voltage-gated channel subfamily H member 2, brain isoform KCNH2 3.1 (human)
# Experiment: qHTS for Inhibitors of KCHN2 3.1: Mutant qHTS
# Conditions: U2OS KCNH2 3.1, thallium flux FluxOr; hits give low values
# How it was run: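 Kinetic fluorescence (2 min after stimulation buffer) measures Tl+ influx through KCNH2 3.1 expressed by viral transduction in U2OS cells; the rate constant is normalized against DMSO controls serving as positive and negative references.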
# On the % scale 0 is the no-effect control and ±100 the full control effect.
row,SMILES,activity change
1,CCC(CC)COC(=O)C1=C(C)NC(=O)NC1c1ccc([N+](=O)[O-])cc1 (configuration not stated),10.1% (inactive)
2,O=C(CNC(=O)N1CC(=O)Nc2ccccc21)Nc1ccc(Br)cc1F,2.32% (inactive)
3,CCOCCCN(C)C1CCN(C(=O)c2oc3ccccc3c2NC(=O)COc2cccc(C)c2)CC1,-107% (active)
4,C/C=C(\C)C(=O)NCCN1C2=NC[C@H](Cc3ccc(O)cc3)N2C[C@@H]1Cc1ccc(OC)cc1,-104% (active)
5,CC(NC(=O)c1cc(-c2ccccc2)on1)c1ccccc1 (configuration not stated),-114% (active)
6,COc1ccc2c(CN3CCN(S(=O)(=O)c4cccs4)CC3)cc(=O)oc2c1,-11.7% (inactive)
7,O=C(c1ccc(Cl)c([N+](=O)[O-])c1)N1CCN(c2ccccc2)CC1,9.67% (inactive)
8,C#Cc1cc(N2CCN(C(=O)c3ccoc3)CC2)n2nc(-c3cccc(Cl)c3)cc2n1,2.49% (inactive)
9,C[C@@H]1CCCCO[C@H](CN(C)Cc2ccccc2)[C@@H](C)CN([C@H](C)CO)C(=O)c2cc(NS(=O)(=O)c3ccc(Cl)cc3)ccc2O1,-12% (inactive)
10,O=C(N/C(=C\c1ccc([N+](=O)[O-])cc1)C(=O)N1CCCCC1)c1ccco1,-4.37% (inactive)
11,Cc1ccc([C@H]2N[C@]3(CCCN(CC4CCCCC4)C3=O)[C@H]3C(=O)N(Cc4ccccc4)C(=O)[C@@H]23)cc1,-5.04% (inactive)
12,COCOCCn1cc(CN2CCS(=O)(=O)N(Cc3ccc(-c4ccc(OC)cc4)cc3)C(CC(C)C)C2=O)nn1 (configuration not stated),-1.8% (inactive)
13,COc1ccc(S(=O)(=O)N2CCCCC2)cc1C(=O)NC1CCS(=O)(=O)C1 (configuration not stated),26.3% (inactive)
14,Cc1cccc(NC(=O)N(Cc2cc3cc(C)cc(C)c3[nH]c2=O)CC2COCCO2)c1 (configuration not stated),-19.5% (inactive)
15,c1ccc(CNCc2ccc(CNCc3ccccc3)cc2)cc1,1.02% (inactive)
16,COc1cccc(NC(=O)CN(C)C(=O)c2cc(Cl)nc3ccccc23)c1,14.5% (inactive)
17,CCN(CC)C(=O)C(C)N1c2cccc3cccc(c23)S1(=O)=O (configuration not stated),-7.96% (inactive)
18,O=C(O)C(=Cc1ccc([N+](=O)[O-])cc1)CCc1ccccc1,-2.12% (inactive)
19,COc1ccc(N2CC(NS(=O)(=O)c3ccc4ccccc4c3)CC2=O)cc1 (configuration not stated),-102% (active)
20,CSc1ncc(C(=O)Nc2ccc(C)cc2C)c(C)n1,-183% (active)
21,CC1CCN(C(=O)CSc2nnc(-c3ccco3)n2N)CC1,13.4% (inactive)
22,CC(C)(C)c1ccc(C(=O)NCc2nnc(SCC(=O)N3CCCc4ccccc43)n2-c2ccccc2)cc1,-6.73% (inactive)
23,Cc1ccc(-n2c(SCC(=O)NCCC3=CCCCC3)nc3n[nH]c(C)c3c2=N)cc1Cl,-4.71% (inactive)

row,SMILES,activity change
1,C[C@@H]1CN([C@@H](C)CO)C(=O)c2cc(Br)cnc2O[C@H]1CN(C)Cc1ccc(-c2ccccc2)cc1,-85.7% (active)
2,CCCCCCC(O)(CCN1CCCCC1)c1ccccc1 (configuration not stated),-21.6% (inactive)
3,CC(C)CC1C(=O)N(Cc2cn(CC3CCCCC3)nn2)CCS(=O)(=O)N1Cc1ccc(-c2ccc(Cl)cc2)cc1 (configuration not stated),4.02% (inactive)
4,CC(=O)Nc1ccc(C=CC(=O)c2ccc([N+](=O)[O-])cc2)cc1,-4.78% (inactive)
5,COc1ccc(CN2C(=O)C(CC(=O)NCc3cccc4ccccc34)CC(C(=O)N3CCOCC3)=C2C)cc1 (configuration not stated),6.14% (inactive)
6,CN(C)C1=NC[C@H](Cc2ccccc2)N1CCc1ccc(F)cc1,-104% (active)
7,CC1(C)Cc2c(C#N)c(SCc3nc4ccccc4[nH]3)nc(N3CCOCC3)c2CO1,1.1% (inactive)
8,C[C@@H]1CN([C@H](C)CO)S(=O)(=O)c2ccc(C#CC3CCCCC3)cc2O[C@H]1CN(C)C(=O)Cc1ccncc1,-2.79% (inactive)
9,COc1ccccc1NC(=O)CCN1CCN(c2ccc(Cl)cc2)CC1,-5.85% (inactive)
10,COc1cccc(CNC(=O)CCC2CCCN(Cc3ccc(OC(F)F)cc3)C2)c1 (configuration not stated),-93.7% (active)
11,O=C(CN1CCCCCC1)Nc1ccc(Cl)cc1F,7.99% (inactive)
12,OC(CN1C2=NCCCN2c2ccccc21)c1ccc(Br)cc1 (configuration not stated),-80.8% (active)
13,COc1ccc(NC(=O)CN2C(=O)NC(C)(c3ccccc3)C2=O)cn1 (configuration not stated),-3.34% (inactive)
14,O=C(COc1ccc2ccc(=O)oc2c1)NCC(O)c1ccccc1 (configuration not stated),-87.9% (active)
15,CC1(C)Cc2cccc(OCC(N)=O)c2O1,-6.48% (inactive)
16,Cc1cc(S(=O)(=O)NC2CCCC2)ccc1-n1cnnn1,-70.6% (active)
17,O=C(CN1CCN(C/C=C/c2ccccc2)CC1)Nc1ccc(F)cc1F,-107% (active)
18,O=C(CN1CCSCC1)N/N=C/c1ccc(F)cc1,1.88% (inactive)
19,CCOc1cc(/C=N/Nc2cc(C)nc3ccc(C)cc23)ccc1O,-2.46% (inactive)
20,Cc1ccc(-n2c(SCC(=O)Nc3ccc4c(c3)OCO4)nnc2-c2ccccn2)cc1,1.11% (inactive)
21,COc1cccc(-c2noc(C3CCCN(C(=O)c4ccc(F)cc4)C3)n2)c1 (configuration not stated),16.8% (inactive)
22,COc1ccc(-c2nc(N)ncc2-c2ccc(Cl)cc2)c(O)c1,-191% (active)
23,C[C@H]1CN([C@@H](C)CO)C(=O)CCCn2cc(nn2)CO[C@@H]1CN(C)C(=O)Nc1ccccc1,13.1% (inactive)

row,SMILES,activity change
1,CN(C)/C=C(/C(=O)c1ccc(Cl)cc1)S(=O)(=O)c1ccccc1,3.05% (inactive)
2,S=C(NN=Cc1ccccn1)Nc1ccccn1,-6.69% (inactive)
3,Nc1nnc(SCC(=O)NC2CCCc3ccccc32)s1 (configuration not stated),-15.6% (inactive)
4,Cc1[nH]c2ccccc2c1C(=O)C(=O)NCc1nnnn1-c1cccc(F)c1,-6.04% (inactive)
5,CCN1C(=O)[C@H]2[C@@H](c3ccc(C(F)(F)F)cc3)N[C@]3(CCCN(Cc4ccc(Br)cc4)C3=O)[C@H]2C1=O,-2.79% (inactive)
6,CN(c1ccccc1)S(=O)(=O)c1ccc(C(=O)NCc2cccnc2)cc1,-7.84% (inactive)
7,Cc1cc2cc3n(c2nn1)N=C(Cl)CC3,-0.335% (inactive)
8,CC(Oc1ccc(Cl)cc1)C(=O)OCC(=O)Nc1ncc(Cl)cc1Cl (configuration not stated),-101% (active)
9,O=C(Nc1nncs1)c1ccccc1NS(=O)(=O)c1cccs1,-71.4% (active)
10,O=C(COC(=O)Cc1ccc(Cl)cc1Cl)NCc1ccco1,-13.7% (inactive)
11,O=S(=O)(Nc1ccccc1Br)c1cccs1,8.03% (inactive)
12,C[C@H]1CN([C@@H](C)CO)C(=O)CCCn2cc(nn2)CO[C@@H]1CN(C)S(=O)(=O)c1ccc(-c2ccccc2)cc1,-9.74% (inactive)
13,O=C(Nc1cccc(C(=O)O)c1)/C(=C\c1ccccc1)NC(=O)c1ccc(Br)o1,3.42% (inactive)
14,C[C@@H]1CN([C@@H](C)CO)C(=O)c2c(c3ccccc3n2C)-c2ccccc2CO[C@H]1CN(C)C(=O)C1CC1,14.8% (inactive)
15,CC(=O)Nc1ccc(NC(=O)CCCNC(=O)c2ccc(Cl)cc2)cc1,7.78% (inactive)
16,CN(C(=O)c1cccc(NC(=O)Cc2cccc([N+](=O)[O-])c2)c1)C1CCCCC1,18.4% (inactive)
17,COc1ccc(C(=O)C2CCCN(S(=O)(=O)c3cccc(C)c3)C2)c(C)c1 (configuration not stated),-2.34% (inactive)
18,Cc1nc(N2CCOCC2)c2c(C)c(C(=O)Nc3ccc(C(F)(F)F)cc3)sc2n1,-41.2% (inactive)
19,C[C@H](CO)N1C[C@H](C)[C@@H](CN(C)S(=O)(=O)c2ccc(F)cc2)OCc2cnnn2CCCC1=O,-2.94% (inactive)
20,CN(Cc1c(F)cccc1Cl)C(=O)COC(=O)Cn1cnc2ccccc2c1=O,2.53% (inactive)
21,Cc1cccc(C)c1NC(=O)N1CC(C)OC(C)C1 (configuration not stated),-192% (active)
22,CN1C(=O)/C(=C\c2ccc(-c3ccccc3)o2)SC1=S,-83.7% (active)
23,CCCNC(=O)C1CC(=O)N(c2ccc(OCc3ccccc3)cc2)C1 (configuration not stated),-2.11% (inactive)

row,SMILES,activity change
1,O=S1(=O)CCN(C2CCCCCCCCCCC2)CC1,-0.635% (inactive)
2,CC(=O)c1ccc(OCC(O)CN2CCN(S(=O)(=O)c3cccc(Br)c3)CC2)cc1 (configuration not stated),-4.78% (inactive)
3,COc1cccc(CNCCc2c[nH]c3ccccc23)c1OCc1ccccc1F,-1.51% (inactive)
4,N#Cc1c(NC(=O)CSc2nc3ccccc3c(=O)n2Cc2ccco2)sc2c1CCCC2,-19.1% (inactive)
5,CCN(CC)C(=O)C1=C(C)N(Cc2ccccc2)C(=O)C(CC(=O)NC(c2ccccc2)c2ccccc2)C1 (configuration not stated),0.781% (inactive)
6,N#Cc1cccc(NC(=O)CN2CCCCCC2)c1,13.8% (inactive)
7,CCOC(=O)c1c(NC(=S)SC)sc(C(=O)N2CCc3ccccc3C2)c1C,-4.73% (inactive)
8,CN(C)/C=C(/C(=O)c1ccccc1)S(=O)(=O)c1ccc(Cl)cc1,7.64% (inactive)
9,O=C(Nc1cccc2ccccc12)NC1CC1,-0.285% (inactive)
10,COc1ccc(C(=O)NC2CC2)cc1OC1CCN(C/C=C/c2ccccc2)CC1,-96.9% (active)
11,CCN(CC)C(=O)C1=C(C)N(Cc2ccc(F)cc2)C(=O)C(CC(=O)NCc2cccc3ccccc23)C1 (configuration not stated),10.8% (inactive)
12,CC(=O)c1ccccc1NC(=O)COC(=O)C1COc2ccccc2O1 (configuration not stated),-5.39% (inactive)
13,COc1ccc(-n2c(-c3ccc(Cl)cc3)n[nH]c2=S)c(OC)c1,-3.64% (inactive)
14,CCOC(=O)c1c(S(=O)(=O)Nc2ccc(CN3CCC(C)CC3)cc2)c(C)n(C)c1C,-4.58% (inactive)
15,C[C@H](NC(=O)c1nc[nH]c1C(=O)NCC(=O)OC(C)(C)C)c1ccccc1,-20.8% (inactive)
16,Cc1c(NC(=O)COC(=O)/C=C/c2cccc(F)c2)c(=O)n(-c2ccccc2)n1C,1.3% (inactive)
17,C[C@H]1CN([C@@H](C)CO)C(=O)CCCn2cc(nn2)CO[C@@H]1CN(C)S(=O)(=O)c1cccc(C#N)c1,-14.5% (inactive)
18,C/C(COc1ccccc1)=N\NC(=O)c1nnn(-c2nonc2N)c1-c1ccc(C)cc1,1.24% (inactive)
19,COc1ccc(CSc2nc(N3CCOCC3)c3c(c2C#N)CC(C)(C)OC3)cc1,-85.2% (active)
20,Cc1ccc([C@H]2N[C@]3(CCCN(Cc4ccccc4)C3=O)[C@H]3C(=O)N(Cc4ccccc4)C(=O)[C@@H]23)cc1,4.9% (inactive)
21,O=C(NCc1nnnn1-c1ccc(Cl)cc1)c1ccc2c(c1)OCO2,-10.1% (inactive)
22,Cc1cccc(S(=O)(=O)N(C)C[C@H]2OCc3cnnn3CCCC(=O)N([C@@H](C)CO)C[C@H]2C)c1,36.2% (inactive)
23,C[C@H](CO)N1C[C@H](C)[C@@H](CN(C)C(=O)c2cccc(F)c2)Oc2cc(-c3cncnc3)ccc2S1(=O)=O,-2.89% (inactive)
